From ChEMBL document CHEMBL1961873, “Compounds: GSK PKIS; Assays: Nanosyn kinase panel” (2012) come the findings set out here.

Experiment [1] concerns the target Tyrosine-protein kinase SYK (Homo sapiens) (UniProt P43405). The settings on record: at 1 µM.
The target in experiment [2] is T1, Tyrosine-protein kinase Tec (Homo sapiens) (UniProt P42680).
T1 sequence (whole entry): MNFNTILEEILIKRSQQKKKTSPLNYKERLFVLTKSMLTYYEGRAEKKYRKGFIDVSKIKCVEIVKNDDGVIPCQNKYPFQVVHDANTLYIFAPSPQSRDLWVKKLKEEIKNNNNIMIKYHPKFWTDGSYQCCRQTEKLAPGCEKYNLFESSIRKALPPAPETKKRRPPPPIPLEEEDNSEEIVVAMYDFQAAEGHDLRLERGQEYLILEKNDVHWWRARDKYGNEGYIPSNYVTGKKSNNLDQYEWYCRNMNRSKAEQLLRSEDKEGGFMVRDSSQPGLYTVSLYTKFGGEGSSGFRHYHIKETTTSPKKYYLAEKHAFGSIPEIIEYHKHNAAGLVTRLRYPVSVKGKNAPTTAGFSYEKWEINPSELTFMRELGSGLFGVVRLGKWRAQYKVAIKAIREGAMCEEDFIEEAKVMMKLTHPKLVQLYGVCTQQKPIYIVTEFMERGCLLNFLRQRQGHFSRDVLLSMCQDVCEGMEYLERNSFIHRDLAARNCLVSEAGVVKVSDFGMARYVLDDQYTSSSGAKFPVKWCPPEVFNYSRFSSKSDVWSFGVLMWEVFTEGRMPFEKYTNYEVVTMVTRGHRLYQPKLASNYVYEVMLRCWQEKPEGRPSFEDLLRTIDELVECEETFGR
The settings on record: at 0.1 µM.

The target of experiment [3] is T1, Tyrosine-protein kinase Tec (Homo sapiens). The settings on record: at 1 µM.
For experiment [4], the target named is Angiopoietin-1 receptor (Homo sapiens) (UniProt Q02763). The settings on record: at 0.1 µM.
Angiopoietin-1 receptor (Homo sapiens), sequence (Q02763 whole entry): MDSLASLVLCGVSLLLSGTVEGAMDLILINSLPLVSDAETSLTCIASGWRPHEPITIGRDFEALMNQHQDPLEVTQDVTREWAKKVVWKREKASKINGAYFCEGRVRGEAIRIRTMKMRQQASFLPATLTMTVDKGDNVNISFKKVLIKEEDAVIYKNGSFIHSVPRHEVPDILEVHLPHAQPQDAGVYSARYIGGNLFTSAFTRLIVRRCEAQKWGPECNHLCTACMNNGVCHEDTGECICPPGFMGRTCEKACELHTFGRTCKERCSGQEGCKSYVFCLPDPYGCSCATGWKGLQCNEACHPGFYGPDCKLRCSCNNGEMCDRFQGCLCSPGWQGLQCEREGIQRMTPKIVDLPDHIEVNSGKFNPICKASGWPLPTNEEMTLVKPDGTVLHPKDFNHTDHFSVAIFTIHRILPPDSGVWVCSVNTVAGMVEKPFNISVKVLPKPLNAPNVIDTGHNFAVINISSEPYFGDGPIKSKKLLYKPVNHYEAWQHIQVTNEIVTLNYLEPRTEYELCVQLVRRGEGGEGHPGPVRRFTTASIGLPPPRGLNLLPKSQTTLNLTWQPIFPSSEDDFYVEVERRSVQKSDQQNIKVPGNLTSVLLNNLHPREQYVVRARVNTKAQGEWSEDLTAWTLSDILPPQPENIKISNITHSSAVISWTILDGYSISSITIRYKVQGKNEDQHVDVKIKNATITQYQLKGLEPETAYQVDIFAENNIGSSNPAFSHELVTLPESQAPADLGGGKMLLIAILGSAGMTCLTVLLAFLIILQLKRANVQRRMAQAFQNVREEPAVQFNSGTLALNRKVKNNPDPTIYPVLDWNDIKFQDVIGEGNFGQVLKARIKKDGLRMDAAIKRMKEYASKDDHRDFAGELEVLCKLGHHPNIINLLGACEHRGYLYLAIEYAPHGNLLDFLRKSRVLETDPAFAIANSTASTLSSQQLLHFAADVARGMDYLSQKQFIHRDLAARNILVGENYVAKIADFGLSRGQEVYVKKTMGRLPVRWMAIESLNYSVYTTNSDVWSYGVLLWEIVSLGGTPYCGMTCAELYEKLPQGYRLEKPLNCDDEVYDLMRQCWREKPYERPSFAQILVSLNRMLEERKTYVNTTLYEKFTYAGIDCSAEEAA
Experiment [5] has the same target. As to conditions: at 1 µM.
The target of experiment [6] is T2, Non-receptor tyrosine-protein kinase TNK1 (Homo sapiens) (UniProt Q13470).
T2 sequence (whole entry): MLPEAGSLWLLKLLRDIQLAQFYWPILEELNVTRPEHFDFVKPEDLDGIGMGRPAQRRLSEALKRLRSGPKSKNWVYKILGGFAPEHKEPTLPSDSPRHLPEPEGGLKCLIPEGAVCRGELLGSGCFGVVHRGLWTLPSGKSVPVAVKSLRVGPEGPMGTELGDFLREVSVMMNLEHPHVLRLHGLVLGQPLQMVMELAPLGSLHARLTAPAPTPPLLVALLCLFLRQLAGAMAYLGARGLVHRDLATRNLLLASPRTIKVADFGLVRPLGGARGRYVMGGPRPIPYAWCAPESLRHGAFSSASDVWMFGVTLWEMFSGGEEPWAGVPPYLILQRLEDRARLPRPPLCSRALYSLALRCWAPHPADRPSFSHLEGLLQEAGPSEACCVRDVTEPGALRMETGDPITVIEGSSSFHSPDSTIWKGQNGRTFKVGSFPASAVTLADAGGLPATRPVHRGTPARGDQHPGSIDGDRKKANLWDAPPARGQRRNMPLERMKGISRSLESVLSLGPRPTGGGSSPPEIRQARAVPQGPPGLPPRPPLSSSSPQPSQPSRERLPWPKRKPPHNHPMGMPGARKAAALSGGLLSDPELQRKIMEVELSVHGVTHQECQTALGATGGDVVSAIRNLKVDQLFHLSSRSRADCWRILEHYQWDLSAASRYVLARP
The settings on record: at 0.1 µM.

For experiment [7], the target named is T2, Non-receptor tyrosine-protein kinase TNK1 (Homo sapiens). The settings on record: at 1 µM.
The target in experiment [8] is Activated CDC42 kinase 1 (Homo sapiens) (UniProt Q07912). The settings on record: at 0.1 µM.
Activated CDC42 kinase 1 (Homo sapiens), sequence (Q07912 whole entry, looked up): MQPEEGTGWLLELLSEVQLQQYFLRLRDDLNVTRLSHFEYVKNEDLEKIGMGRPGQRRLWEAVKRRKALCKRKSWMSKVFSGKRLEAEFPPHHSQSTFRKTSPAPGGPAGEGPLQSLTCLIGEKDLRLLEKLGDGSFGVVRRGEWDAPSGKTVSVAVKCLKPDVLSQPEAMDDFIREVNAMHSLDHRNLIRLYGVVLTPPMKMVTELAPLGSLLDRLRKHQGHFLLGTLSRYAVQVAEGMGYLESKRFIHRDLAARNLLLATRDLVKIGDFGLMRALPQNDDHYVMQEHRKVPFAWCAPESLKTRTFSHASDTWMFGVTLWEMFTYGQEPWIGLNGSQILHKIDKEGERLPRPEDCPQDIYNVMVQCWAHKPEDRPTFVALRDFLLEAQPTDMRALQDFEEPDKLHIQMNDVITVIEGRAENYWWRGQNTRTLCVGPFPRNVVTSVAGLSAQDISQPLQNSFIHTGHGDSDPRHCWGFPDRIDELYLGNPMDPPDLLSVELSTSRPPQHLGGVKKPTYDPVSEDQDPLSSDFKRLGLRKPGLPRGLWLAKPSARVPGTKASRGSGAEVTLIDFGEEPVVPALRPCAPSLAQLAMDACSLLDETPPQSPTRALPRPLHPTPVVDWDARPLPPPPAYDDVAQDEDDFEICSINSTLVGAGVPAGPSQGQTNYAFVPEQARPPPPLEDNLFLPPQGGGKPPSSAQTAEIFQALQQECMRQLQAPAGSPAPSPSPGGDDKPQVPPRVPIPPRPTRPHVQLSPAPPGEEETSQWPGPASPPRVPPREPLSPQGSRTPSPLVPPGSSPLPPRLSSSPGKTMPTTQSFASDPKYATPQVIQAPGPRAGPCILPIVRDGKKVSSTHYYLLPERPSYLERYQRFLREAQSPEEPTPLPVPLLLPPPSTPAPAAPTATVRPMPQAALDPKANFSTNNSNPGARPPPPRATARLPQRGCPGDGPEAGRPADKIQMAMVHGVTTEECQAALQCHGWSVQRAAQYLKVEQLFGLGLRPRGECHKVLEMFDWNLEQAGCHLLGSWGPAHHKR
Experiment [9] has the same target. As to conditions: at 1 µM.
Experiment [10] has as its target High affinity nerve growth factor receptor (Homo sapiens) (UniProt P04629). The settings on record: at 0.1 µM.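 Also: each value is a mean of replicate percent inhibition readings against TRKA kinase.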

High affinity nerve growth factor receptor (Homo sapiens), sequence (P04629 33-796 limits assumed): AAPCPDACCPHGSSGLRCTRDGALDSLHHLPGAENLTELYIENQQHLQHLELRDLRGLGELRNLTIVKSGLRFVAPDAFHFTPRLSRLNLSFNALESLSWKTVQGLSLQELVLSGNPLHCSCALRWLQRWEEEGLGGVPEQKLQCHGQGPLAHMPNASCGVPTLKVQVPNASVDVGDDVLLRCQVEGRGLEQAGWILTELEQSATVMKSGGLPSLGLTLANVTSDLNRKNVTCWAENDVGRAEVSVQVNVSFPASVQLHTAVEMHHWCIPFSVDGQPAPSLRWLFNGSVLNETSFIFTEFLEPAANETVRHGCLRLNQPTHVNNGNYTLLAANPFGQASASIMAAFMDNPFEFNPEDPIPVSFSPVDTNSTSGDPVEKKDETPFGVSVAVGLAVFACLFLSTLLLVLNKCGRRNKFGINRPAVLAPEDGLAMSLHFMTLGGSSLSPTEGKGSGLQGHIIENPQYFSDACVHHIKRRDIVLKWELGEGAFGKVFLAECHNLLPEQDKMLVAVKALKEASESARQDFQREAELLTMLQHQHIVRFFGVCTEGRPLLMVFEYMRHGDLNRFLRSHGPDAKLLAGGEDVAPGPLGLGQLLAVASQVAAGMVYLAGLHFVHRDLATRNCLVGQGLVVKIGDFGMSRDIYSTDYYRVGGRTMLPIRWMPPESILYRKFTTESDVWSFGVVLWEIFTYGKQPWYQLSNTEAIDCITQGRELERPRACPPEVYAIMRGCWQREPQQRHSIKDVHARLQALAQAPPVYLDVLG

Take `CCn1c(-c2nonc2N)nc2cncc(C(=O)N3CCNCC3)c21`: the inhibition in experiment [1] was found to be 3.25%; in [2] it was 7.87%; in experiment [3], 7.17%; in [4], 6.61%; in experiment [5] it was 5.14%; in experiment [6] it was 3.89%. The inhibition in [7] came out at 5.69%; in [8], 1.51%; in experiment [9], 1.52%; in experiment [10], 1.71%.
Regarding `Cc1cccc(-c2n[nH]cc2-c2ccc3ncccc3n2)n1`, the inhibition in experiment [1] is -0.38%; in [2] it was 0.76%; in experiment [3], 1.51%; in experiment [4], 1.2%; in experiment [5], 3.33%; in experiment [6] it was -0.63%. Also, the inhibition in [7] is 0.33%; in experiment [8], -0.11%; in [9] it was 0.91%; in experiment [10], -1%.
For the molecule `CC1=C(C(=O)Nc2ccc3[nH]ncc3c2)C(c2ccc(F)cc2)NC(=O)N1` (stereo not given), the inhibition in experiment [1] amounted to 1.72%; in experiment [2], 2.11%; in experiment [3], 2.37%; in [4], 0.66%; in experiment [5], 3.1%; in experiment [6] it was 4.95%. Besides, the inhibition in [7] is 31.2%; in experiment [8] it was 0.84%; in experiment [9], 3.68%; in experiment [10] it was 0.85%.
As to `CCc1cccc(NC(=O)Nc2ccc(Oc3ccc4nc(NC(=O)OC)[nH]c4c3)cc2)c1`, the inhibition in experiment [1] was -0.99%; in experiment [2], 2.07%; in [3] it was 3.91%; in experiment [4], 46.2%; in [5] it was 55.7%; in [6], 3.34%. The inhibition in experiment [7] was 13.8%; in experiment [8] it was -0.42%; in experiment [9] it was 1.35%; in [10], 30.8%.
On to `O=C1NC(=O)C(N2CCc3ccccc32)=C1c1ccc(Cl)cc1`, for which the inhibition was -1.26% in experiment [1]; 6.1% in experiment [2]; 9.11% in experiment [3]; 5.59% in [4]; 8.86% in experiment [5]; 4.03% in experiment [6]. Besides, the inhibition is -0.43% in experiment [7], 3.17% in experiment [8], 1.5% in experiment [9] and 4.36% in experiment [10].
Consider `NS(=O)(=O)c1ccc(N/N=C2\C(=O)Nc3ccc(C(=O)NCCc4c[nH]cn4)cc32)cc1`, for which the inhibition in [1] was -0.45%; in [2], 5.46%; in experiment [3] it was 12.1%; in experiment [4], 1.64%; in experiment [5], 3.16%; in experiment [6], 1.59%. In addition, the inhibition came out at 10.1% in experiment [7], 1.35% in experiment [8], 2.72% in [9] and 5.55% in experiment [10].
`CC(=O)Nc1cccc(C#Cc2cncnc2Nc2ccc(OCc3cccc(F)c3)c(Cl)c2)n1`: the inhibition was -0.2% in [1]; -0.56% in experiment [2]; 0.51% in experiment [3]; -1.08% in experiment [4]; 2.93% in [5]; -0.47% in [6]. For the same molecule, the inhibition in experiment [7] was 13.1%; in experiment [8], -0.48%; in experiment [9] it was 2.35%; in [10], -4.25%.
With `COc1cccc(-n2ncc3c(N/N=C/c4cccc(F)c4)ncnc32)c1`, the inhibition was -0.87% in experiment [1]; -1.33% in experiment [2]; 2.09% in experiment [3]; 1.49% in experiment [4]; 9% in experiment [5]; 2.13% in [6]. In addition, the inhibition in experiment [7] worked out at 2.44%; in experiment [8] it was 0.24%; in [9], 0.25%; in experiment [10], 3.27%.
Consider `Cc1ccc(NC(=O)c2ccnc(N3CCCC3)c2)cc1-c1ccc(C(=O)NCC2CC2)cc1`, for which the inhibition in experiment [1] is -1.46%; in [2], 0.49%; in experiment [3] it was 3.83%; in experiment [4], 1.03%; in experiment [5], 5.42%; in [6], 2.43%. Moreover, the inhibition in experiment [7] is -2.64%; in experiment [8], 1.07%; in experiment [9], 1.27%; in experiment [10], 1.92%.
On to `COc1cc2ncn(-c3cc(OCc4ccccc4Cl)c(C(N)=O)s3)c2cc1OC`, for which the inhibition in experiment [1] came out at 1.86%; in [2], 1.67%; in experiment [3], 7.65%; in experiment [4], 3.11%; in experiment [5], 26.9%; in [6] it was 16.9%. Besides, the inhibition came out at 63.2% in experiment [7], 0.35% in [8], 7.05% in [9] and 0.53% in experiment [10].
For the molecule `COc1cc2c(cc1Nc1nc(N3CCc4ccccc43)c3cc[nH]c3n1)N(C(=O)CN(C)C)CC2`, the inhibition was -0.01% in experiment [1]; 2.67% in experiment [2]; 7.6% in experiment [3]; -0.77% in experiment [4]; 1.37% in [5]; 1.17% in experiment [6]. Further, the inhibition amounted to 12% in experiment [7], 0.63% in [8], 1.93% in [9] and 0.79% in experiment [10].
As for `COc1ccccc1Nc1ncc(-c2ccccc2)o1`, the inhibition was -4.41% in experiment [1]; 2.21% in experiment [2]; 7.28% in [3]; 0.33% in [4]; 6.44% in [5]; 3.82% in experiment [6]. Further, the inhibition in experiment [7] stood at 13.8%; in experiment [8], 0.63%; in experiment [9], 3.33%; in experiment [10], 1.73%.
For the molecule `CS(=O)(=O)Nc1ccc(N/C=C2\C(=O)Nc3ccccc32)cc1`, the inhibition is -3.83% in experiment [1]; -2.97% in [2]; 0.17% in experiment [3]; 0.36% in [4]; 2.36% in experiment [5]; -2.85% in experiment [6]. Besides, the inhibition in [7] is 6.96%; in [8], -0.49%; in [9], 1.32%; in [10], 5.97%.
Take `CS(=O)(=O)CCN(CC#N)Cc1ccc(-c2ccc3ncnc(Nc4ccc(OCc5cccc(F)c5)c(Cl)c4)c3c2)o1`: the inhibition in experiment [1] was 1.94%; in [2] it was -2.12%; in experiment [3] it was -1.96%; in experiment [4], 2.27%; in experiment [5], 1.84%; in experiment [6], 2.76%. Also, the inhibition was 23.2% in experiment [7], -0.59% in experiment [8], 0.01% in experiment [9] and 2.64% in experiment [10].
In the case of `N#Cc1c(NC(=O)c2cccc3ccccc23)sc2c1CCCC2`, the inhibition in experiment [1] amounted to 2.16%; in experiment [2], 2.31%; in [3], 3.43%; in experiment [4], 2.34%; in experiment [5], 6.02%; in experiment [6], 1.31%. Further, the inhibition was -2.02% in [7], 0.12% in experiment [8], 0.56% in [9] and 3.35% in experiment [10].
For `[O-][S+]1CCN(Cc2ccc(-c3ccc4ncnc(Nc5ccc(OCc6ccccc6)c(F)c5)c4c3)o2)CC1`, the inhibition was -0.11% in experiment [1]; 3.42% in experiment [2]; 4.7% in experiment [3]; 2.18% in experiment [4]; 2.24% in experiment [5]; 0.61% in experiment [6]. Further, the inhibition in experiment [7] came to 7.01%; in [8], 0.67%; in experiment [9], 0.38%; in experiment [10], 1.24%.
Take `Cn1cc(C=C2C(=O)Nc3cccnc32)c2ccccc21`: the inhibition is -2.64% in [1]; 2.46% in experiment [2]; 8.75% in experiment [3]; 2.82% in experiment [4]; 5.24% in experiment [5]; 4.27% in [6]. The inhibition in experiment [7] is 9.9%; in experiment [8] it was 0.71%; in experiment [9], 1.72%; in [10], 13.9%.

The term inhibition denotes the relative decrease from the control value, in per cent.
